# Results as given in PubChem BioAssay.
# Active and inactive are the calls of the source. Unless noted, the rule behind the calls is not given here.
# Key:
# [1] = resazurin metabolic signal in HepG2 cells – cell-based, resazurin fluorescence, 24 h, PK04 Diversity Set, profiling panel (AID 1172); conditions: HepG2 viability, higher = more signal
# [2] = budding yeast growth changes without added modifier – OD600, strain BY4716, 24 h, basal condition, primary screen (AID 1173); conditions: S. cerevisiae BY4716 growth, OD600, 24 h; higher = more signal, called active from +8 up or from −8 down
# [3] = viability profiling in MM1S myeloma cells – cell-based, resazurin fluorescence, basal, 24 h, PK04 Diversity Set, profiling panel (AID 1174); conditions: higher = more signal, called active from +8 up or from −8 down;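 note: MM1S multiple myeloma cell line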
# [4] = target: Dihydroorotate dehydrogenase (quinone), mitochondrial (Plasmodium falciparum (isolate 3D7)) (UniProt Q08210); test: inhibition of P. falciparum DHODH – biochemical, C-terminal His tag, absorbance 600 nm, primary screen (AID 1175); conditions: PfDHODH enzyme, DCIP absorbance 600 nm; higher = more signal, called active from +8 up or from −8 down;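 note: recombinant parasite enzyme with a five histidine tag at its C terminus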
# [5] = growth modulation of vineyard yeast isolate – strain RM11-1a, OD600, basal, 24 h, primary screen (AID 1177);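 note: cultures grown under basal conditions with no added stressor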; conditions: S. cerevisiae RM11-1a growth, OD600, 24 h; higher = more signal, called active from +8 up or from −8 down
# [6] = growth of efflux-deficient E. coli DRC39 – strain DRC39, OD650, 24 h, E. coli filamentation inducers, primary screen (AID 1178);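 note: growth measured as culture turbidity by optical density at 650 nm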; conditions: E. coli DRC39 acrAB, higher = more signal, called active from +8 up or from −8 down
# [7] = growth of efflux-deficient E. coli DRC39 – strain DRC39, OD650, 48 h, E. coli filamentation inducers, primary screen (AID 1179);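 note: screen aims at cell division blockers that make cells filament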; conditions: E. coli DRC39 delta-acrAB growth, higher = more signal, called active from +8 up or from −8 down
# [8] = viability profiling in RPMI8226 myeloma cells – cell-based, resazurin fluorescence, basal, 24 h, PK04 Diversity Set, profiling panel (AID 1180); conditions: higher = more signal;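 note: RPMI8826 multiple myeloma cell line at 5000 cells per well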
# [9] = target: E3 ubiquitin-protein ligase XIAP (Homo sapiens) (UniProt P98170); test: small molecules binding XIAP protein – biophysical, small-molecule microarray, fluorescence 635 nm, primary screen (AID 1181); conditions: higher = more signal;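 note: score merges 667 nm emission and signal to noise over triplicate slides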
# [10] = tested on: XIP peptide (Xip251-270) binding; test: XIP fragment 251-270 binding compounds – biochemical, small-molecule microarray, fluorescence 635/667 nm, 0.1 µg/mL protein, primary screen (AID 1182); conditions: fluorescent protein binding, 635 nm, higher = more signal, called active from +8 up or from −8 down
# XIP peptide (Xip251-270) = test: compounds binding XIP fragment 251-270 – biochemical, small-molecule microarray, fluorescence 635/667 nm, 0.5 µg/mL protein, primary screen (AID 1183); conditions: fluorescence 635 nm, higher = more signal
# [11] = blood-stage malaria parasite viability loss – strain 3D7, DAPI fluorescence, 100 nL, primary screen (AID 1184);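 note: parasites grown inside human red blood cells in medium with human serum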; conditions: P. falciparum 3D7 growth, 3 d, higher = more signal
# [12] = target: Homeobox protein Hox-A13 (Mus musculus) (UniProt Q62424); test: disruptors of Hoxa13 oligonucleotide interaction – biochemical, fluorescence polarization, labeled oligonucleotide, primary screen (AID 1185); conditions: Hoxa13:DNA binding, 15 min, higher = more signal, called active from +8 up or from −8 down
# [13] = blockers of DNA damage checkpoint Chk1 activation – imaging, HeLa, hydroxyurea, phospho-Chk1 antibody, percent positive cells, primary screen (AID 1186); conditions: hydroxyurea-induced phospho-Chk1 immunofluorescence imaging, higher = more signal
# [14] = blockers of DNA damage checkpoint Chk1 activation – imaging, HeLa, hydroxyurea, phospho-Chk1 nuclear intensity, primary screen (AID 1187); conditions: hydroxyurea-induced phospho-Chk1 immunofluorescence imaging, higher = more signal
# Homeobox protein Hox-A13 (Mus musculus), sequence (Q62424 whole entry, looked up): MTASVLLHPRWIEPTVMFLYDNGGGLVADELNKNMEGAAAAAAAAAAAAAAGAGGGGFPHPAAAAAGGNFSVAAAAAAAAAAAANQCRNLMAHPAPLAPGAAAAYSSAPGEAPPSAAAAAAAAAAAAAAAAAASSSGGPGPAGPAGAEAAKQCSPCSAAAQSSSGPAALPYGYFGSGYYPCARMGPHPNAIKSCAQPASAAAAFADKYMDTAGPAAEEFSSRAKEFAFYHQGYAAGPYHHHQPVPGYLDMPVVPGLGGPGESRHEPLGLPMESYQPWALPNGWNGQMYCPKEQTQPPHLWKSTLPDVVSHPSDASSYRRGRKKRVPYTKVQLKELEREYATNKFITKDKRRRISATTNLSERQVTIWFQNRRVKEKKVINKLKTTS
# E3 ubiquitin-protein ligase XIAP (Homo sapiens), sequence (P98170 whole entry, looked up, the tested form may be a part): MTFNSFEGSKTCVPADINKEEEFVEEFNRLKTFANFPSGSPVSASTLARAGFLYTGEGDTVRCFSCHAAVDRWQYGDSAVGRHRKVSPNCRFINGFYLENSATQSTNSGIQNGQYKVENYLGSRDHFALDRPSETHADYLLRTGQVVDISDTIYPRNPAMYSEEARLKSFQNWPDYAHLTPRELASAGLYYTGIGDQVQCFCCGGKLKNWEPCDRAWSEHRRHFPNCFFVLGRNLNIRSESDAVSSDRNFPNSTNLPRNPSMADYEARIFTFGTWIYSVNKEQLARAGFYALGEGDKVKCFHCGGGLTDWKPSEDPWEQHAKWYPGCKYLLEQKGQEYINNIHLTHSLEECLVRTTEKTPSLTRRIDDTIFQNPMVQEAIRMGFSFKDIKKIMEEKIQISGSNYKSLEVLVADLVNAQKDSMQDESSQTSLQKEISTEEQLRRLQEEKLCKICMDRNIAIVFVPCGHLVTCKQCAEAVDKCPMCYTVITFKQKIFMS
# Dihydroorotate dehydrogenase (quinone), mitochondrial (Plasmodium falciparum (isolate 3D7)), sequence (Q08210 whole entry, looked up): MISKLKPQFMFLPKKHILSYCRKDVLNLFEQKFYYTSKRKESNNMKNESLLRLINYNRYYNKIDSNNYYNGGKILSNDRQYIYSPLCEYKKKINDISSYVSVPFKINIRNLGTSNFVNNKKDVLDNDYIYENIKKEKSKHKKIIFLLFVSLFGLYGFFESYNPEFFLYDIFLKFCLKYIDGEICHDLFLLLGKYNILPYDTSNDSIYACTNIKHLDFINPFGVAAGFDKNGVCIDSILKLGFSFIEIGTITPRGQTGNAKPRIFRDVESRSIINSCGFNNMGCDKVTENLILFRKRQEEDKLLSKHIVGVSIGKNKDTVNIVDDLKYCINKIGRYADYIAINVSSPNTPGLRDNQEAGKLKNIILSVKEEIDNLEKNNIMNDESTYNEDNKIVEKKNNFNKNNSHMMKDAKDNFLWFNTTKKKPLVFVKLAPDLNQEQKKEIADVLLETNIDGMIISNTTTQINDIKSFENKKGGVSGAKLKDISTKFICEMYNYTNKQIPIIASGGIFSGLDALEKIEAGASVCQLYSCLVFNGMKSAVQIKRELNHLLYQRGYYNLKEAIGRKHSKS
smiles,measurement,setting,value
C=CCC(OC(C)=O)[C@@H]1[C@@H](N(Cc2cc3ccccc3o2)C(=O)c2ccc(C)cc2)c2cc(OCCCO)ccc2N1C(=O)c1ccc2ccccc2n1 (stereo partly specified),z-score,[1],1.8
same,z-score,[2],-0.934 (inactive)
same,z-score,[3],1.37 (inactive)
same,composite z-score,[4],0.309 (inactive)
same,z-score,[5],-0.0157 (inactive)
same,z-score,[6],1.74 (inactive)
same,z-score,[7],1.42 (inactive)
same,z-score,[8],0.585
same,composite z-score,[9],0.437
same,composite z-score,[10],0.167 (inactive)
same,composite z-score,XIP peptide (Xip251-270),-0.442
same,z-score,[11],-0.863
same,z-score,[12],-1.79 (inactive)
same,z-score,[13],0.347 (inactive)
same,z-score,[14],0.295 (inactive)
C=CC[C@]1(C(N)=O)N=C(c2ccc(OCCCO)cc2)O[C@H]1c1ccccc1CN=[N+]=[N-],z-score,[1],0.394
same,z-score,[2],-1.06 (inactive)
same,z-score,[3],1.06 (inactive)
same,composite z-score,[4],0.199 (inactive)
same,z-score,[5],-0.592 (inactive)
same,z-score,[6],2.91 (inactive)
same,z-score,[7],1.21 (inactive)
same,z-score,[8],1.1
same,composite z-score,[9],-0.16
same,composite z-score,[10],0.914 (inactive)
same,composite z-score,XIP peptide (Xip251-270),-0.313
same,z-score,[11],-2.04
same,z-score,[12],-2.82 (inactive)
same,z-score,[13],-0.273 (inactive)
same,z-score,[14],0.168 (inactive)
COCCOC(=O)N1C(=O)[C@@]2(c3cc(C#CCCO)ccc31)[C@H](C(=O)N1CCCCCCC1)[C@H]1C(=O)O[C@H](c3ccccc3)[C@H](c3ccccc3)N1[C@@H]2c1ccc(O)cc1,z-score,[1],0.801
same,z-score,[2],-1.74 (inactive)
same,z-score,[3],1.14 (inactive)
same,composite z-score,[4],0.138 (inactive)
same,z-score,[5],-2.75 (inactive)
same,z-score,[6],0.561 (inactive)
same,z-score,[7],1.43 (inactive)
same,z-score,[8],0.613
same,composite z-score,[9],0.144
same,composite z-score,[10],1.48 (inactive)
same,composite z-score,XIP peptide (Xip251-270),0.63
same,z-score,[11],-0.303
same,z-score,[12],-0.579 (inactive)
same,z-score,[13],-0.424 (inactive)
same,z-score,[14],-0.457 (inactive)
C[N+](C)(C)CCCCNC(=O)[C@@H]1C[C@@H]2C(=O)N3CCC[C@H]3C(=O)N2[C@@H]1c1cccc(OCCO)c1,z-score,[1],0.0931
same,z-score,[2],0.0521 (inactive)
same,z-score,[3],0.982 (inactive)
same,composite z-score,[4],-31.2 (active)
same,z-score,[5],-1.27 (inactive)
same,z-score,[6],0.497 (inactive)
same,z-score,[7],0.0567 (inactive)
same,z-score,[8],0.947
same,composite z-score,[9],-0.0619
same,composite z-score,[10],3.4 (inactive)
same,composite z-score,XIP peptide (Xip251-270),0.839
same,z-score,[11],-0.294
same,z-score,[12],-1.2 (inactive)
same,z-score,[13],-0.162 (inactive)
same,z-score,[14],0.319 (inactive)
CO[C@@H]1COC(=O)CC=C[C@@H](C)[C@H](OC)COC(=O)CC=C[C@H]1C,z-score,[1],0.994
same,z-score,[2],-1.43 (inactive)
same,z-score,[3],0.176 (inactive)
same,composite z-score,[4],-0.136 (inactive)
same,z-score,[5],-0.658 (inactive)
same,z-score,[6],0.642 (inactive)
same,z-score,[7],0.505 (inactive)
same,z-score,[8],0.854
same,composite z-score,[9],0.0891
same,composite z-score,[10],-0.583 (inactive)
same,composite z-score,XIP peptide (Xip251-270),0.428
same,z-score,[11],0.674
same,z-score,[12],-0.26 (inactive)
CC(C)CNC(=O)[C@@]1(C)c2ccccc2C(=O)N(Cc2ccc(OC(F)(F)F)cc2)[C@H]1c1ccc(CO)cc1,z-score,[1],0.518
same,z-score,[2],-1.51 (inactive)
same,z-score,[3],1.88 (inactive)
same,composite z-score,[4],0.329 (inactive)
same,z-score,[5],-0.229 (inactive)
same,z-score,[6],0.726 (inactive)
same,z-score,[7],0.152 (inactive)
same,z-score,[8],1.75
same,composite z-score,[9],0.149
same,composite z-score,[10],-0.332 (inactive)
same,composite z-score,XIP peptide (Xip251-270),-1.4
same,z-score,[11],-1.12
same,z-score,[12],-2.24 (inactive)
same,z-score,[13],-0.273 (inactive)
same,z-score,[14],-0.177 (inactive)
NC(=O)NCC#Cc1ccc2c(c1)[C@]1(C(=O)N2)[C@H](C(=O)N2CCCCCCC2)[C@H]2C(=O)O[C@H](c3ccccc3)[C@H](c3ccccc3)N2[C@@H]1c1ccccc1OCCO,z-score,[1],0.237
same,z-score,[2],-0.643 (inactive)
same,z-score,[3],1.4 (inactive)
same,composite z-score,[4],-0.121 (inactive)
same,z-score,[5],0.827 (inactive)
same,z-score,[6],0.218 (inactive)
same,z-score,[7],0.125 (inactive)
same,z-score,[8],1.13
same,composite z-score,[9],0.306
same,composite z-score,[10],4.02 (inactive)
same,composite z-score,XIP peptide (Xip251-270),0.486
same,z-score,[11],-1.83
same,z-score,[12],4.43 (inactive)
same,z-score,[13],0.323 (inactive)
same,z-score,[14],0.671 (inactive)
C=CC[C@]1(C(=O)OC)N=C(c2ccc(OCCCO)cc2)O[C@H]1c1ccccc1CN=[N+]=[N-],z-score,[1],0.84
same,z-score,[2],-4.46 (inactive)
same,z-score,[3],-0.609 (inactive)
same,composite z-score,[4],0.632 (inactive)
same,z-score,[5],0.0359 (inactive)
same,z-score,[6],2.63 (inactive)
same,z-score,[7],0.604 (inactive)
same,z-score,[8],0.239
same,composite z-score,[9],0.232
same,composite z-score,[10],-0.127 (inactive)
same,composite z-score,XIP peptide (Xip251-270),-0.239
same,z-score,[11],-2.35
same,z-score,[12],-1.99 (inactive)
same,z-score,[13],-0.0854 (inactive)
same,z-score,[14],0.137 (inactive)
CCN1C(C)=C(C(=O)OC)[C@@H](c2ccccc2)N2C(=O)[C@@]3(C(=O)OC)O[C@@]12[C@@H]1C(=O)CCC[C@@H]13,z-score,[1],0.584
same,z-score,[2],-0.99 (inactive)
same,z-score,[3],1.03 (inactive)
same,composite z-score,[4],-1.39 (inactive)
same,z-score,[5],0.989 (inactive)
same,z-score,[6],-0.275 (inactive)
same,z-score,[7],-0.0144 (inactive)
same,z-score,[8],0.835
same,composite z-score,[9],0.111
same,composite z-score,[10],-0.147 (inactive)
same,composite z-score,XIP peptide (Xip251-270),-1.03
same,z-score,[11],-0.625
same,z-score,[12],-0.386 (inactive)
CCCC/C=C/[C@H]([C@@H](O)Cc1ccccc1)N(CC#Cc1ccccc1)Cc1ccccc1Br,z-score,[1],1.65
same,z-score,[2],-1.44 (inactive)
same,z-score,[3],0.579 (inactive)
same,composite z-score,[4],0.197 (inactive)
same,z-score,[5],0.994 (inactive)
same,z-score,[6],2.75 (inactive)
same,z-score,[7],1.19 (inactive)
same,z-score,[8],0.788
same,composite z-score,[9],-0.039
same,composite z-score,[10],0.227 (inactive)
same,composite z-score,XIP peptide (Xip251-270),-1.26
same,z-score,[11],-0.972
same,z-score,[12],0.453 (inactive)
same,z-score,[13],-0.138 (inactive)
same,z-score,[14],-0.0836 (inactive)
